An excerpt weighted towards active compounds, which were near 13% of everything screened.
L major viab: inhibitors of Leishmania major promastigote growth. hit rate 9% among 200,000. Leishmania major promastigotes, resazurin fluorescence viability. inhibition, % at 10 µM; in the data active means inhibition above about 50%;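 further: promastigotes grown with compound for 44 hours at 28 °C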
RAM inhibit: blocks the yeast RAM network; S. cerevisiae dse1pr::URA3 reporter, 5-FOA growth OD615, 2 d; analog-sensitive cbk1-as2 kinase mutant strain; inhibition, % at 50 µM; hit rate 1.8% among 190,000; AID 868;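 active means inhibition above a set limit, 3 SD over mean compound inhibition, cut at about 8.4% in these data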;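 further: 0% = DMSO-only wells with no growth and 100% = 10 µM 1-NA-PP1 full growth; inhibition rescues growth on 5-FOA so higher OD means more RAM inhibition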
CHOP inhibitor: CHOP inhibition in unfolded protein response; CHO-K1 CHOP-promoter luciferase, tunicamycin-induced, 15-18 h; inhibition, % at 10 µM; hit rate 3.8% among 220,000;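 active means compounds that reduced the stress-induced luciferase reporter signal by more than about 70% of percent inhibition, limit read from the data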;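 further: 0% = tunicamycin plus vehicle and 100% = wells without tunicamycin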
WT yeast gro inh: growth inhibition of WT yeast, mitochondrial fusion screen | mitochondrial fusion phenotypic screen, WT strain | inhibition, % at 10 µM | hit rate 2.1% among 190,000 | AID 1362; in the data active means inhibition above about 58%; tested in S. cerevisiae
Active calls of the source: *; . = no result shown.

SMILES	L major viab	RAM inhibit	CHOP inhibitor	WT yeast gro inh
COc1ccc(N(CC(O)Cn2cnc3ccccc32)S(=O)(=O)c2ccc(C)cc2)cc1 (stereo unspecified)	4	0	16	-8
CN1CCN(C(=O)c2cnn3c(C(F)(F)F)cc(-c4cccs4)nc23)CC1	1	2	-17	-16
CC(C)(C)NC(=O)NC(=O)CSc1cccc(C(F)(F)F)c1	-5	2	90*	-10
COc1cc(NS(=O)(=O)c2ccc(Cl)cc2)c(C(=O)O)cc1OC	-6	-1	-5	-5
CC(=O)Nc1ccc(CN2CCN(C3CCCCC3)C(CCO)C2)cc1 (stereo unspecified)	-3	0	7	4
CN1CCN(Cc2ccc(OCc3ccccc3)cc2)CC1	95*	1	10	10
COCCNC(=S)N/N=C/c1ccc(OCc2ccc(C(=O)OC)cc2)c(OC)c1	-4	10*	-28	5
CSc1ccc(/C=N/Nc2cccc(C(=O)O)c2)cc1	25	3	85*	-6
CC(C)c1ccc(C2C3=C(CC(C)(C)CC3=O)NC3=C2C(=O)c2ccccc23)cc1 (stereo unspecified)	89*	6	41	-2
O=S(=O)(c1ccccc1)c1cnn2c(C(F)(F)F)cc(-c3ccc(F)cc3)nc12	25	5	71*	10
CSc1ccc(S(=O)(=O)N2CCN(Cc3ccc4c(c3)OCO4)CC2)cc1	82*	1	62	30
COc1ccc(/C=C(\C#N)C(=O)OCC(=O)NCc2ccc(Cl)cc2)cc1	59*	2	9	5
COc1cc(NC(=S)NC(C)(C)C)c(OC)cc1Cl	67*	2	12	19
COc1cc(/C=N/O)cc(Br)c1OCc1ccc(Cl)cc1	19	6	28	-19
COc1ccccc1N/C=C/C(=C(C#N)C#N)N(C)C	8	1	-8	16
O=C(/C=C/c1ccccc1)c1ccccc1	17	0	-64	-2
CC(C)C(=O)Nc1nc2c(c(=O)[nH]1)CCCC2	-9	2	0	-6
Cc1cccc(N2CCN(C(c3ccncc3)c3nnnn3C(C)(C)C)CC2)c1C (stereo unspecified)	87*	2	46	7
O=C(NC1CC1)C1=C[C@@H](c2ccc(Br)cc2)C[C@@H](OCc2ccc(CO)cc2)O1	.	.	-14	.
Cc1nn(CC(=O)Nc2ccc3c(c2)nc(CCN2CCCCC2)n3C)c(=O)c2ccccc12	3	-1	12	-12
Cc1ccc(C(=O)COC(=O)c2cn3ccccc3n2)cc1	3	1	6	-9
CCCCCCC(C)NC(=S)Nc1cc(S(=O)(=O)N(C)C)ccc1C (stereo unspecified)	-5	0	49	-4
O=S(=O)(NCC(c1cccnc1)N1CCOCC1)c1ccccc1 (stereo unspecified)	-2	0	11	14
Cc1ccc(Cn2c(SC(C)C(N)=O)nc3ccccc3c2=O)cc1 (stereo unspecified)	-2	1	-5	-5
COc1ccc(OCC(O)Cn2ccnc2C)cc1 (stereo unspecified)	67*	2	17	-15
SMILES	L major viab	RAM inhibit	CHOP inhibitor	WT yeast gro inh
C=CCc1ccc(OCC(O)COCC)c(OC)c1 (stereo unspecified)	-4	0	9	-15
Cn1c(=O)n(C)c2cc(S(=O)(=O)Nc3cc(Cl)ccc3O)ccc21	18	1	3	43
O=C(NN1CCN(Cc2ccccc2)CC1)c1ccc(N2CCOCC2)c([N+](=O)[O-])c1	14	3	2	-1
COc1ccc(CN2CCN(C3CCOCC3)CC2CCO)c(C)c1C (stereo unspecified)	81*	-1	17	-3
CC1=C(C)CC(C(=O)NNC(=O)c2csc(C)c2C)C(C(=O)O)C1 (stereo unspecified)	-4	1	9	14
CN1CCN(C(=O)C2(NC(=O)Nc3ccccc3Cl)CCCCC2)CC1	15	0	16	-4
CCN1CCN(C(=O)C2(NC(=O)Nc3ccccc3Cl)CCCCC2)CC1	55*	2	4	8
CCN(CC)S(=O)(=O)c1ccc(OC)c(NC(=O)c2cc([N+](=O)[O-])ccc2Cl)c1	2	5	-75	-5
CCSc1nnc(-c2cccc(S(=O)(=O)N(C)C)c2)n1-c1cc(OC)ccc1OC	-4	2	8	-18
Cc1cc(C)c2sc(N(CCN(C)C)C(=O)c3c(F)cccc3F)nc2c1	26	1	44	62*
CCOc1ccc(N=Nc2c(=O)[nH]n3c(=O)c4c([nH]c23)CCCC4)cc1	-1	3	87*	-3
O=C(COc1ccccc1)NCC(=O)N/N=C/c1ccc(O)cc1O	.	.	13	.
Cn1c(=O)c2c(nc(Cl)n2CC(=O)N2CCCCC2)n(C)c1=O	12	2	-3	-18
CCc1cccc2c(C(=O)C(F)(F)F)cn(CC(=O)N3CCOCC3)c12	-4	0	-6	4
COc1ccc(-c2nnc(SCc3cc(C)cc(C)c3)o2)cc1	2	4	14	64*
CN(C)c1nnnn1-c1ccc(Oc2ncc(C(F)(F)F)cc2Cl)cc1	-7	2	21	31
CCc1ccc(NC(=O)CSCc2nc(N)nc(Nc3ccccc3CC)n2)cc1	8	2	22	-6
Cc1ccc(N2CCN(C(=O)c3ccccc3F)CC2)c(C)c1	-6	-2	93*	40
COCCCNC(=O)Cn1c(=O)n(CCCCCC(=O)NCc2ccc3c(c2)OCO3)c(=O)c2sccc21	8	0	-2	-3
CC1=NN(c2ccccc2)C(=O)C1(C)[N+](=O)[O-] (stereo unspecified)	-6	1	36	-17
Cc1ccc(CSc2nnc(-c3ccccc3N)c(=O)[nH]2)cc1	-7	0	3	63*
COC(=O)c1ccc(-n2c(C)cc(C(=O)COC(=O)CNS(=O)(=O)c3ccc(C)cc3)c2C)cc1	-8	6	50	22
O=c1[nH]c(-c2ccc(Cl)cc2)nc(=S)[nH]1	.	.	9	.
O=C(O)C1=C[C@H](c2cccs2)C[C@H](OCc2ccc(CO)cc2)O1	.	.	31	.
O=C(O)CSc1nc2sc3c(c2c(=O)n1-c1ccccc1)CCC3	.	.	3	.
SMILES	L major viab	RAM inhibit	CHOP inhibitor	WT yeast gro inh
CCOc1cc(/C=N\NC(=O)c2ccc(NC(=O)C(C)(C)C)cc2)ccc1OC(=O)c1cccc(C)c1	23	5	34	-5
Cc1nc2c3ccccc3nc(NNC(=O)CCC(=O)NCCC(C)C)n2n1	-3	9.2*	3	7
CC(=O)C1=C(c2ccccc2)N(C(C)=O)n2c(C)nnc2S1	-8	0	55	-17
FC(F)(F)c1ccc(N2CCN(c3ncnc4c3nnn4Cc3ccccc3)CC2)nc1	-2	3	91*	-8
Cc1cc(C(=O)CSc2nnc(-c3cccc(F)c3)n2N)c(C)n1Cc1ccc2c(c1)OCO2	75*	2	.	21
FC(F)(F)c1cccc(N2CCN(Cc3ccoc3)CC2)c1	93*	0	45	2
O=C(NCCN1CCN(c2ccccc2F)CC1)c1cccn2c(=O)c3ccccc3nc12	7	2	76*	-11
O=C(c1cnn2c(C(F)(F)F)cc(-c3cccs3)nc12)N1CCN(Cc2ccccc2)CC1	30	0	70*	35
S=C1NCCc2ccc(Cl)cc2C1c1ccccc1Cl (stereo unspecified)	5	1	-3	68*

Source: PubChem BioAssay (several laboratories)
